D2 ag-1: activates the human D2 dopamine receptor; AID 485358; 340,000 compounds, 0.53% hits; activation, % at 2 µM; P14416; HEK293 T-REx D2 cells, calcium flux agonist mode;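 active = activation over 3 SD above normal in the single-dose calcium agonist read, cut at about 30% in these data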
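Tetracycline-induced HEK293 Trex cells with D2 receptor force-coupled to calcium signaling, plated overnight at 30 C and loaded with no-wash calcium dye. Calcium flux read kinetically for 180 s after compound addition; responses flag agonists.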
D2 PAM-1: positively modulates the human D2 dopamine receptor allosterically; P14416; HEK293 T-REx D2, calcium flux, EC20 dopamine potentiation; potentiation, % at 10 µM; 340,000 compounds, 0.34% hits;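 active = potentiation over 3 SD above the plate norm, cut at about 30% in these data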
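Potentiation of an EC20 dopamine calcium response measured kinetically over 180 s, after a preceding 180 s compound-only read flagging agonists. Cells: inducible Hek293 Trex D2 line, 4000/well, cultured overnight at 30 C before dye loading.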
D2 ag-2: agonists of human D2 dopamine receptor (beta-arrestin); 360,000 compounds, 0.084% hits; P14416; DiscoveRx PathHunter D2 beta-arrestin, luminescence, 90 min; 100% = 57 uM dopamine signal; activation, % (concentration not given with the values); AID 624465; in the data active = activation above about 40%; inconclusive = between about 15% and that limit
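Agonist mode: compounds alone added to overnight-plated D2 PathHunter cells for 90 min at 37 C, with 57 uM final dopamine (EC100) defining full response. Beta-arrestin recruitment detected by chemiluminescent reagent, read after 1 h at ambient temperature.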
D2 PAM-2: positive allosteric modulators of human D2 dopamine receptor; DiscoveRx D2 beta-arrestin cells, luminescence, 90 min; 100% = 57 uM dopamine signal; 360,000 compounds, 0.23% hits; P14416; potentiation, % (concentration not given with the values); in the data active = potentiation above about 50%; inconclusive = mostly about 30% to 49%
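D2 cells co-treated with compound plus 50 nM dopamine (EC20) for 90 min at 37 deg C to detect potentiation. Beta-arrestin recruitment was read as enzyme-fragment luminescence after 1 h at ambient temperature. Full response was set by 57 uM dopamine.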
B2AR arrestin: beta2AR (human) beta-arrestin recruitment activity | P07550 | beta-arrestin recruitment to beta2AR, cell-based reporter | Potency, µM (highest dose often 46.1 µM), most hits filed as activators | 330,000 compounds, 0.02% hits; active = well fitted activation curve with a large enough effect; inconclusive = small, poorly fitted or top-dose-only effect; also: nearly all actives have a fitted effect of over 65% in size
Target sequence (P07550 whole entry, looked up): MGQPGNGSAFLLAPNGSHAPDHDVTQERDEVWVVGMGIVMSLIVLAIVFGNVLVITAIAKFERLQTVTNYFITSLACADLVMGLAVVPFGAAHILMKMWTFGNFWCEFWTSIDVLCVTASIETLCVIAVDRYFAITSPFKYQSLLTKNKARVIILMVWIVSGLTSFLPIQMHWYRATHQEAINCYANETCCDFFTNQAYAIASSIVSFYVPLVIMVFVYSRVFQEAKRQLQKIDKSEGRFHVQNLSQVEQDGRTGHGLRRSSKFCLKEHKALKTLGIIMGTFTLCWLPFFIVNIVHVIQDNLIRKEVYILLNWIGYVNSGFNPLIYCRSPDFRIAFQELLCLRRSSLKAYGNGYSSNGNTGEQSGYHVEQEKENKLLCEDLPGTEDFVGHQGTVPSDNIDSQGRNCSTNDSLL
D2 antag: D2 dopamine receptor (human) antagonism | P14416 | HEK293 TREx D2 cells, calcium flux, dopamine EC80 | inhibition, % at 10 µM | 340,000 compounds, 2% hits | AID 485344; in the data active = inhibition above about 30%; inactive = below that, where a call was filed
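HEK293 T-REx D2 cells, tet-induced, calcium dye no-wash. Cpd pintool add, 180 s kinetic, then EC80 DA, 180 s kinetic. Ca flux read.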
Large screens that a line does not name were inactive; ! = a repeat was not active. This is a sample that favours compounds with a hit; in the whole collection about 2.4% have one here.

N#Cc1c(NC(=S)NC(=O)c2ccccc2)sc2c1CCCC2	none
COC(C[C@H](O)C[C@H](O)[C@H](C)OCc1ccccc1)OC	D2 antag 38
COc1ccc(NC(=O)CCOc2ccccc2)c(OC)c1	D2 antag 36
CNC(C)c1ccc(S(N)(=O)=O)cc1 (stereo not drawn)	none
COc1cccc2sc3ccc(C#CC4(N)CCCCC4)cc3c(=O)c12	D2 antag 31
COc1ccc(C(=O)Nc2ccccc2C(=O)NC(Cc2ccc(O)cc2)C(=O)NNC(=O)c2ccccc2Cl)cc1 (stereo not drawn)	none
COc1ccc(CCNC(C)C(=O)Nc2ccc(S(N)(=O)=O)cc2)cc1 (stereo not drawn)	none
CC(C)c1ccc(C(=O)CC2(O)C(=O)N(CCc3ccccc3)c3ccc(Cl)cc32)cc1 (stereo not drawn)	none (no result: D2 ag-2, D2 PAM-2, B2AR arrestin, D2 antag)
O=C(Nc1ccccc1)Nc1cccc2ccccc12	none
COc1cc(O)c(C(CC(=O)N2CCCC(C)C2)c2ccc(N(C)C)cc2)c(OC)c1 (stereo not drawn)	D2 antag 31
COc1ccccc1N=c1oc2cc(O)ccc2cc1C(=O)NCC1CCCO1 (stereo not drawn)	D2 antag 35.6
CCN(CC)S(=O)(=O)c1ccc2c(c1)c(=O)c(C(=O)NCCc1ccccc1)cn2C	none
Nc1c(C(O)(C(F)(F)F)C(F)(F)F)cc(C(O)(C(F)(F)F)C(F)(F)F)c2ccccc12	D2 ag-2 inconclusive, D2 PAM-2 91
O=C(C1CCN(S(=O)(=O)N2CCOCC2)CC1)N1CCc2ccccc21	D2 antag 36
CCN(c1ccccc1)S(=O)(=O)c1ccc(OC)c(NC(=O)Cc2ccc(OC)c(OC)c2)c1	none
CN(CC(=O)Nc1cccc(F)c1)C(=O)c1ccc2c(c1)S(=O)(=O)N=C1CCCCCN12	D2 PAM-1 32
O=C(NC1CC1)c1c[nH]c2ccc(S(=O)(=O)Nc3cccc(C(F)(F)F)c3)cc2c1=O	none
CCN(CC)c1ccc2cc(C(=O)NCc3ccc(F)cc3)c(=N)oc2c1	D2 ag-1 46 (no result: D2 ag-2, D2 PAM-2)
Cc1cccc(C)c1OCC1CNC(=O)O1 (stereo not drawn)	D2 antag 36
CCN1CCN(C(=O)c2ccc3c(c2)N(Cc2ccc(Cl)cc2)C(=O)c2ccccc2S3(=O)=O)CC1	none (no result: D2 ag-1, D2 ag-2, D2 PAM-2, B2AR arrestin, D2 antag)
CC(C)NC(=O)Cc1ccc(Br)cc1	none (no result: B2AR arrestin)
CCn1c2ccccc2c2cc(NC(=O)Cc3ccc(S(=O)(=O)N4CCOCC4)s3)ccc21	D2 antag 36
O=C(NCc1ccccc1)c1nc(-c2cccs2)no1	D2 antag 36.3
COc1ccc(C(=O)N/N=C/c2cn[nH]c2-c2ccc(OC)cc2OC)cc1	none
Cc1cc(OCc2cc(C(=O)N3CCN(C)C(=O)[C@@H]3C)no2)cc(C)c1Cl	D2 PAM-1 30
COc1ccccc1C(O)P(=O)(OC(C)C)c1ccc(N(C)C)cc1 (stereo not drawn)	D2 antag 31
COc1cc(NC(=O)COc2ccccc2)c(OC)cc1NC(C)=O	none
N#Cc1cnn(Cc2ccccc2)c1/N=C/N1CCOCC1	D2 antag 34 (no result: D2 PAM-1)
CCOc1cccc2sc(N(CCN(C)C)C(=O)c3ccc(Br)s3)nc12	D2 antag 32.8
O=C(CCSc1ccc(Cl)cc1)N1CCN(c2ccc(O)cc2)CC1	none
S=C(Nc1ccc(Cl)cc1)NC1CCN(Cc2ccccc2)CC1	D2 antag 69
O=C(C[C@@H]1C/C=C\CCCC(=O)OC[C@@H](c2ccccc2)NC1=O)NCCO	none (no result: D2 ag-1, D2 PAM-1, D2 antag)
Cc1cccnc1NC(=O)CNC(=O)C1CCCCC1	none
O=C(NCC(c1ccco1)N1CCN(c2ccccc2F)CC1)C(=O)NC1CCCCC1 (stereo not drawn)	none
O=C1c2ccccc2CCCC12N=NCC2c1cccc2ccccc12 (stereo not drawn)	D2 ag-2 inconclusive, D2 PAM-2 119 (no result: D2 ag-1, D2 PAM-1, D2 antag)
CC(C)(C)c1ccc(C(=O)NCC(c2cccs2)S(=O)(=O)c2ccccc2)cc1 (stereo not drawn)	none (no result: D2 ag-2, D2 PAM-2, B2AR arrestin, D2 antag)
CCC(C)c1ccccc1OCCOCCN1CCCC1 (stereo not drawn)	D2 antag 54
O=C(NC1CCCC1)c1cc(-c2ccc(Cl)cc2Cl)on1	D2 antag 31
Cc1ccc(S(=O)(=O)N(C)C)cc1NC(=O)COC(=O)c1n[nH]c(=O)c2ccccc12	D2 antag 51.7
CCCCN1C(=O)C(O)(CC(=O)c2ccccc2OC)c2ccccc21 (stereo not drawn)	D2 antag 33
NC(=O)C1CCCNC1 (stereo not drawn)	D2 antag 46.6
CCC(CC)C(=O)N(c1ccc(F)cc1)C1C=CS(=O)(=O)C1 (stereo not drawn)	D2 antag 73
CCOC(=O)c1ccc(N2C(=O)c3n[nH]c(-c4ccco4)c3C2c2ccc(OC)cc2OC)cc1 (stereo not drawn)	none (no result: D2 PAM-1, D2 ag-2, D2 PAM-2, B2AR arrestin, D2 antag)
Cc1ccc(S(=O)(=O)N2CCN(C(=O)COC(=O)/C=C/c3cccc([N+](=O)[O-])c3)CC2)c(C)c1	none (no result: D2 ag-1, D2 PAM-1, B2AR arrestin, D2 antag)
C/C(CC(=O)Nc1ccc(N(C)C)cc1)=N\NC(=O)Cc1csc(N)n1	none
CC(=O)CSc1nnc(-c2ccc(S(=O)(=O)N3CCCC3)cc2)n1C	none
CCn1nc(CC(=O)Nc2ccc(-n3cnnn3)c(OC)c2)c2ccccc2c1=O	D2 antag 34.6
CC1=NN(C(N)=S)C(=O)C1N=Nc1ccccc1 (stereo not drawn)	B2AR arrestin 1.4µM
CC1(C)CC(=O)C/C(=N/Nc2nc3ccccc3s2)C1	D2 antag 36
CCOc1cccc2sc(N(CCN(C)C)C(=O)c3ccc4ccccc4c3)nc12	none
Cc1c(OCc2nn[nH]n2)ccc2c(-c3ccccc3)cc(=O)oc12	none
CC1CC(C)(C)NC(=S)N1CCCC(=O)NCCc1ccc(Cl)cc1 (stereo not drawn)	none
CC1(C)Cc2cccc(OCC(O)CNCc3ccccn3)c2O1 (stereo not drawn)	none
CCC(C)C(NC(N)=O)C(=O)NC1CCC(C)CC1 (stereo not drawn)	D2 antag 32.9 (no result: D2 ag-2, D2 PAM-2)
COc1ccc(C(=O)[C@H]2[C@H]3C(=O)N(c4ccccc4)C(=O)[C@H]3C3C=CC=NN32)cc1 (stereo partly drawn)	D2 antag 43
CC1CCN(CCNC(=S)Nc2ccc(Cl)cc2)CC1	D2 antag 31
COC(=O)C1=C(C(=O)OC)N2C=CC=CC2(C)C(C(=O)OC)=C1C(=O)OC (stereo not drawn)	D2 antag 32
N/C(=N\OC(=O)c1ccc(F)cc1)c1ccc(Br)cc1	D2 ag-2 inconclusive
Cc1ccc(C)c(NC(=S)NC2CC3CCC(C2)N3Cc2ccco2)c1 (stereo not drawn)	none

Screening results (PubChem BioAssay)
